The values that follow come from PubChem BioAssay AID2685 (National Center for Advancing Translational Sciences (NCATS), 2010).

Hit rate of the full screen: of about 320,000 compounds, about 2,100 (0.66%) were called active. About 53% were inconclusive and are not listed. This is one part of a sample in which actives are shown more often than they occur. The call rests on the fitted dose curve; in most records, active means well fitted inhibition curve with a large enough effect in the signal ratio, with a control signal flat (not every such curve was filed as active); inconclusive means small, poorly fitted or top-dose-only effect, or effect the other way, or a change in a side signal; inactive means flat fitted curve, though single readings scatter; the % refers to the signal ratio.
Potency means the concentration at half of the fitted maximal effect.

This assay can be described thus: qHTS Assay for Lipid Storage Modulators in Drosophila S3 Cells.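 On cell number change: cells counted by Cell Tracker Red CMTPX staining in the red channel.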 Conditions: BODIPY lipid droplet fluorescence, 18-24 h, cells fed with added oleic acid; cell number change: measured here: cell count max response; series mostly up to 46.1 µM. Summed up:
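Drosophila S3 cells got compounds at several concentrations plus oleic acid (400 uM solution). Laser-scanning cytometry with 488 nm excitation read lipid droplets at 500-530 nm and cells at 575-640 nm. Percent activity was relative to 20 uM Triacsin C.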
For the compound `CCn1c(SCC(=O)Nc2cccc(S(=O)(=O)N(C)c3ccccc3)c2)nnc1C1CC1`, the Potency entry is “inactive” and the cell number change was 0.735%.

As for `CCN(CC)S(=O)(=O)c1cccc2cccnc12`, the Potency was 7.31 µM (active) and the cell number change was found to be -17.9%. As to `CCc1ccc(N2CC(C(=O)Nc3nccs3)CC2=O)cc1` (stereo not given), the Potency entry was “inactive” and the cell number change is -0.507%. As to `COc1ccc(OCC(=O)N/N=C/C2CC=CCC2)cc1` (stereo not given), the Potency result was “inactive” and the cell number change is -11.3%. The like results for `Cc1nnc(NC(=O)c2ccccc2C(=O)O)s1` were, in that order, “inactive” and 10.9%. The matching figures for `NC(=O)C1CCN(C(=O)CSc2nc3ccccc3s2)CC1`: 16.4 µM (active) and 5.89%. The like results for `CN1CCN(C(c2cccnc2)c2ccc3cccnc3c2O)CC1` (stereo not given) were, in that order, “inactive” and 8.11%. As to `Cc1ccc(C)c(OCCOCCN2CCOCC2)c1`, the Potency was 7.31 µM (active) and the cell number change is 3.66%. Regarding `COc1ccc(NC(=O)CCC(=O)N/N=C/c2cccnc2)cc1`, the Potency result is “inactive” and the cell number change was 1.18%. The like results for `CC(C)CCNC(=O)C1CCCN1C(=O)NC1CCCCC1` (stereo not given) were, in that order, “inactive” and -5.55%. `Cc1ccccc1-n1c(SCC(=O)N2CCOCC2)nc(O)c(Cc2ccccc2)c1=O`: the Potency entry is “inactive” and the cell number change came out at 15.6%.

Consider `COc1ccc(N2C(=O)NC(NC(=O)C(C)(C)C)(C(F)(F)F)C2=O)cc1` (stereo not given), for which the Potency entry is “inactive” and the cell number change is -16.8%. The like results for `CC(C)Oc1ccc(/C=C/C(=O)NCC2COc3ccccc3O2)cc1` (stereo not given) were, in that order, “inactive” and -3.08%. The matching figures for `COc1ccc(OC)c(NC2=NC3(CCCC3)N=C(N)N2)c1`: “inactive” and -7.97%. The matching figures for `CCOc1ccc2oc(C(=O)NC(C)(C)CC)c(C)c2c1`: “inactive” and -22.3%. In the case of `CCC1CCCCN1C(=O)CNCC1CCCO1` (stereo not given), the Potency result was “inactive” and the cell number change worked out at 14.6%. The matching figures for `Cc1c(NC(=O)CSc2ccccc2C(=O)Nc2cccnc2)c(=O)n(-c2ccccc2)n1C`: “inactive” and 13.8%. The like results for `CC(C)(C)c1nc(CN2CCOCC2)cc(CN2CCOCC2)c1O` were, in that order, “inactive” and 19.4%. As for `CC(C)CCNC(=O)CN(Cc1ccccc1)C(=O)CCC(=O)Nc1nccs1`, the Potency result is “inactive” and the cell number change is 2.61%. As to `Cc1ccc(-n2nc3c(=O)n(C(C)C(=O)NCCCc4ccccc4)nc(C)c3c2C)cc1` (stereo not given), the Potency entry is “inactive” and the cell number change is -8.4%.

As for `Cc1ccc(-c2noc(C3CCCN(C(=O)c4ccccc4Br)C3)n2)cc1` (stereo not given), the Potency was 18.4 µM (active) and the cell number change was -26.6%. As for `CS(=O)(=O)Oc1ccc(/C=C2\C(=N)N3N=C(CC(=O)N4CCOCC4)SC3=NC2=O)cc1Cl`, the Potency entry is “inactive” and the cell number change is 6.05%. The like results for `COC(=O)CCN(C(=O)c1ccc(C)c([N+](=O)[O-])c1)c1ccccn1` were, in that order, “inactive” and 16.9%. The matching figures for `CC(C(=O)NC1=NCCS1)N1C(=O)c2ccccc2C1=O` (stereo not given): “inactive” and -6.04%. For the compound `COc1cccc2oc3ccc(C#Cc4ccccn4)cc3c(=O)c12`, the Potency was 0.731 µM (active) and the cell number change turned out to be -5.09%. The like results for `CCn1cc(C(=O)OC)c(=O)c2ccc(C)nc21` were, in that order, “inactive” and 4.24%.

Regarding `Cc1ccc(-c2nnc(SCC#N)n2N)cc1`, the Potency result was “inactive” and the cell number change turned out to be 6.27%. For the compound `Cc1ccc(N(C(=O)CCCC(=O)Nc2ccccn2)C(C(=O)NC2CCCC2)c2ccc(O)cc2)cc1C` (stereo not given), the Potency result is “inactive” and the cell number change was -6.35%.

With `S=C1NCCOCCOCCOCCN1`, the Potency entry is “inactive” and the cell number change came out at -10.7%.

Regarding `CCN1CCN(C(C)C(=O)Nc2c(C)n(C)n(-c3ccccc3)c2=O)CC1` (stereo not given), the Potency entry was “inactive” and the cell number change is -2.1%.

`Nc1nc(-c2ccccc2)c(-c2ccc([N+](=O)[O-])cc2)s1`: the Potency entry is “inactive” and the cell number change is 0.729%.

On to `COc1ccc(-n2c(C)cc(C(=O)NC3CCCCC3)c2C)cc1`, for which the Potency entry was “inactive” and the cell number change stood at -26.1%.

Take `COc1cc(C)nc(NCc2ccccc2)n1`: the Potency entry was “inactive”. With `COc1cc(C2CC(c3cccs3)=NN2C(=O)CCl)ccc1OC(F)F` (stereo not given), the Potency was 11.6 µM (active) and the cell number change is 6.96%.

Turning to `CCCCc1ccc(NC(=O)CSc2nc(=O)n(CCN3CCOCC3)c3c2CCC3)cc1`, the Potency entry is “inactive” and the cell number change was 7.1%. The like results for `O=[N+]([O-])c1ccc(-c2ccc(/C=N/Nc3nc(N4CCCCC4)nc(N4CCCCC4)n3)o2)cc1` were, in that order, 5.17 µM (active) and 17%. On to `O=C(NCCNc1nccc(C(F)(F)F)n1)c1cccc(C(F)(F)F)c1`, for which the Potency entry is “inactive” and the cell number change is 8.97%. For the compound `O=C(Cc1ccc(Cl)cc1)NNC(=O)C1CC=CCC1C(=O)O` (stereo not given), the Potency is 18.4 µM (active).

As to `CN(C)S(=O)(=O)c1ccc(NC(=O)C2CC(=O)N(Cc3ccccc3)C2)cc1` (stereo not given), the Potency entry is “inactive” and the cell number change worked out at -10.9%. Turning to `COc1cc(-c2noc(CCC(=O)NC3CCCC3)n2)cc(OC)c1OC`, the Potency result was “inactive” and the cell number change turned out to be -0.87%.

`Cc1csc(NC(=O)CCS(=O)(=O)c2ccc(Br)cc2)n1`: the Potency entry was “inactive”. Same read-out and setting: as for `CCOC(=O)CN1C(=O)C2(OCCCO2)c2ccccc21`, the figure is 23.1 µM (active).

For the compound `O=C(O)CCn1c(=S)oc2ccccc21`, the Potency entry was “inactive” and the cell number change was 2.74%. As for `CC(C)(C)NC(=O)CN(C(=O)CCN1CCCc2ccccc21)C(C)(C)C`, the Potency was 14.6 µM (active). `O=C(CN1C(=O)NC2(CCCC2)C1=O)OCCOc1ccc(Cl)cc1Cl`: the Potency entry was “inactive”.

Regarding `COc1ccc(N2C(=O)CC(Sc3nc(C)cc(C)n3)C2=O)cc1OC` (stereo not given), the Potency result was “inactive” and the cell number change is 22%. Turning to `CCOC(=O)C1=C(C)NC2=C(C(=O)c3ccccc32)C1c1ccc([N+](=O)[O-])o1` (stereo not given), the Potency result is “inactive” and the cell number change is 12.6%. For `O=S(=O)(Nc1ccc(Br)cc1)c1cccc(NC(=S)NCCN2CCOCC2)c1`, the Potency result was “inactive” and the cell number change was 13%. For `CC(=O)Nc1cccc(NC(=O)C(C)N2c3cccc4cccc(c34)S2(=O)=O)c1` (stereo not given), the Potency entry was “inactive” and the cell number change was 20.8%. The matching figures for `Cc1ccccc1CCNC(=O)C1CCCN(c2cnccn2)C1` (stereo not given): “inactive” and -4.78%. With `COc1cc(OC)c(NC(=O)CCNS(=O)(=O)c2cc(Br)cnc2N)cc1Cl`, the Potency entry is “inactive”. On to `CC1CCc2nn(CC(=O)NCc3ccco3)cc2C1` (stereo not given), for which the Potency result is “inactive” and the cell number change was -0.142%. Regarding `O=C(NCc1ccc2c(c1)OCO2)c1nc(S(=O)(=O)Cc2ccccc2)ncc1Cl`, the Potency result is “inactive”. As to `COc1ccccc1N=Nc1c(C)[nH]n(-c2ccccc2)c1=O`, the Potency is 14.6 µM (active) and the cell number change was 0.338%. The matching figures for `CCOC(=O)c1ccc(N(CC(=O)NC2CCCCC2)C(=O)CNC(=O)c2ccco2)cc1`: “inactive” and 11.2%.

As for `COc1ccc(-c2n[nH]c(=S)n2N)c(OC)c1`, the Potency result was “inactive” and the cell number change was -28.8%. The matching figures for `O=C(Nc1ccc(NC(=O)c2cccs2)cn1)c1ccccc1`: “inactive” and 8.82%. The matching figures for `O=C(NNS(=O)(=O)c1ccccc1)c1cnn(-c2ccccc2)c1-n1cccc1`: “inactive” and 9.3%. Consider `COc1ccc(N2C(=O)CN(Cc3ccc(OC)c(OC)c3)C2=S)cc1`, for which the Potency entry is “inactive” and the cell number change was determined as 10.4%. The matching figures for `CC1CCCCC1NC(=O)CN1C(=O)NC(Cc2ccccc2)(Cc2ccccc2)C1=O` (stereo not given): “inactive” and 27.7%. Take `CC(/C=N/NC(=O)c1nnn(-c2nonc2N)c1CN(C)C)=C\c1ccco1`: the Potency result was “inactive” and the cell number change worked out at -0.367%. Turning to `COc1ccc(C(=O)NC(=S)NNC(=O)c2ccco2)cc1`, the Potency entry is “inactive” and the cell number change is -19.8%.

Take `COc1ccc(CNC(=O)CN(Cc2ccc(Cl)cc2)S(=O)(=O)c2ccccc2)cc1`: the Potency was 20.6 µM (active) and the cell number change is 26.1%. The matching figures for `CCOC(=O)C1CCCN(C(=O)c2cc(S(=O)(=O)Nc3ccccc3OC)ccc2C)C1` (stereo not given): “inactive” and 12%. The like results for `Cc1ccc(C)c(NC(=O)C2CCCN2S(=O)(=O)c2ccc3c(c2)n(C)c(=O)c(=O)n3C)c1` (stereo not given) were, in that order, “inactive” and 7.23%. For the compound `O=C(Nc1nc2c(F)cc(F)cc2s1)C1CCN(C(=O)c2ccc(F)cc2)CC1`, the Potency entry was “inactive” and the cell number change is 13.4%.

`CCOc1ccc(Cc2c(Cl)nc(N)nc2Cl)cc1`: the Potency result was “inactive”. Take `COc1cc(C2NC(=O)NC(C)=C2C(=O)OC(C)(C)C)ccc1OCC(N)=O` (stereo not given): the Potency entry was “inactive” and the cell number change is 1.52%. The matching figures for `O=C(CN1C(=O)/C(=C/c2ccc(F)cc2)SC1=S)NC1CCS(=O)(=O)C1` (stereo not given): “inactive” and -19.3%. As for `COc1ccc(NC(=O)C2CCCN2C(=O)NCc2ccccc2)c(OC)c1` (stereo not given), the Potency entry is “inactive” and the cell number change was -2.72%. With `O=C1CN(CC(=O)N2CCOCC2)c2ccccc2O1`, the Potency entry was “inactive”. As to `COc1ccc(N(CC(=O)N/N=C/c2cccnc2)S(=O)(=O)c2ccc(C)cc2)cc1OC`, the Potency entry was “inactive” and the cell number change was -15.9%.

`CCCc1cc(=O)oc2cc(C)cc(OCC(=O)NCc3ccccn3)c12`: the Potency was 11.6 µM (active) and the cell number change is 6.85%. Take `CCCC1(C(=O)OCC)NC(c2ccc(N(C)C)cc2)C2C(=O)N(c3ccc4c(c3)OCCO4)C(=O)C21` (stereo not given): the Potency result is “inactive” and the cell number change came to 7.42%. Take `Cc1ccc(SCC(=O)OCC(=O)NC(C)c2ccc(Br)cc2)cc1` (stereo not given): the Potency entry was “inactive” and the cell number change is -2.31%.

For `O=C(Nc1nc2ccccc2[nH]1)c1ccc(OC(F)F)cc1`, the Potency result is “inactive” and the cell number change is -15.1%. The like results for `O=C1Nc2ncccc2OC1CCO` (stereo not given) were, in that order, 25.9 µM (active) and -19.3%. As to `CCOC(=O)C1=C(C)Nc2ccccc2N=C1NC(=O)/C=C/c1ccc(OC)cc1OC`, the Potency result was “inactive” and the cell number change was 0.577%.

Take `O=C(Nc1ccncc1)OCc1ccccc1`: the Potency entry is “inactive” and the cell number change was determined as -15%.

`CCN1CCN(Cc2ccc(OCc3ccccc3)c(OC)c2)CC1`: the Potency result is “inactive” and the cell number change was -5.92%.

As to `N=c1c(C(=O)NCCc2ccccc2)cc2c(=O)n3ccccc3nc2n1CCCN1CCOCC1`, the Potency was 6.51 µM (active) and the cell number change is -19%. The matching figures for `COc1cccc(C(=O)Nc2cccc(OC(C)=O)c2)c1`: “inactive” and -9.37%. For `COc1ccc(Br)cc1C(=O)NC(=S)Nc1ccc2[nH]c(=O)[nH]c2c1`, the Potency entry was “inactive” and the cell number change stood at -29.5%. The like results for `CCOc1cc(C(=O)N=c2sccn2C)ccc1OC(F)F` were, in that order, 11.6 µM (active) and -22.3%. The matching figures for `Cc1ccc(-c2nc(NCc3ccco3)n(C(=O)c3ccco3)n2)cc1`: “inactive” and -0.0963%. For the compound `O=C(c1cccs1)N1CCC(c2nc3c(nnn3Cc3cccc(Cl)c3)c(=O)[nH]2)CC1`, the Potency entry is “inactive” and the cell number change is -4.62%. `Cc1ccc(N(C(C)C(=O)O)S(=O)(=O)c2c(C)n[nH]c2C)cc1` (stereo not given): the Potency entry was “inactive” and the cell number change was 2.85%.

Consider `Cc1nn2c(=O)cc(COC(=O)c3ccc(NC(=O)C(C)(C)C)cc3)nc2s1`, for which the Potency is 3.66 µM (active) and the cell number change was 7.59%.

On to `COc1ccccc1CNC(=O)CCS(=O)(=O)c1ccc2c(c1)CC(C)N2C(=O)C1CC1` (stereo not given), for which the Potency entry was “inactive” and the cell number change was determined as -19.6%.

Regarding `Cn1ncc(Br)c1C(=O)Nc1ccc(F)cc1F`, the Potency entry is “inactive” and the cell number change was found to be 0.403%.
